HEK293 tox: Cytotoxic Profiling in HEK 293 Cell Line of Diverse Libraries Using Quantitative High-Throughput Screening | HEK 293 viability, ATP luminescence (CellTiter-Glo), 48-72 h | Potency, µM (titrated, usually from 115 µM), for the others: at the highest dose activity change, negative = cytotoxicity, hits mostly inhibitors | hit rate 6.6% among 94,000 | AID 1345083, 2018; also: nearly all actives have a fitted effect of over 60% in size
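ATP-coupled CellTiter-Glo luminescence served as viability read-out, recorded 10 min after reagent addition at room temperature. HEK 293 cells, 250 cells/well, had been incubated with pintool-transferred compound for 48 or 72 hr at 37 degree Celsius.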
Luciferase inh: Firefly luciferase inhibition profiling of diverse chemical library using quantitative high-throughput screening. Luciferin 4-monooxygenase (Photinus pyralis), P08659. purified P. pyralis luciferase, luminescence, biochemical. Potency, µM (top dose mostly 115 µM), actives largely listed as inhibitors. hit rate 2.5% among 76,000; also: nearly all actives have a fitted effect of over 65% in size
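Biochemical qHTS: compound (6-point titration) added to 10uM D-luciferin plus 10uM ATP in Tris acetate pH 7.5 buffer with Mg, Tween-20 and BSA, then purified enzyme at 10nM; light output imaged.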
NIH3T3 tox: Cytotoxic Profiling in NIH 3T3 Cell Line of Diverse Libraries Using Quantitative High-Throughput Screening. AID 1345082, 2018. hit rate 4.3% among 94,000. Potency, µM (titrated, usually from 96.7 µM), for inactives: at the highest dose activity change, negative = cytotoxicity, hits mostly inhibitors. NIH 3T3 viability, CellTiter-Glo ATP luminescence, 48-72 h; also: nearly all actives have a fitted effect of over 55% in size
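Cytotoxicity was measured by CellTiter-Glo ATP luminescence after 48 or 72 h compound exposure at 37 °C. Mouse NIH 3T3 fibroblasts were seeded at 400 cells/well and dosed by 23 nL pin transfer.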
hNpr1 antagonist: Natriuretic polypeptide receptor (hNpr1) antagonism - Primary qHTS; Atrial natriuretic peptide receptor 1 (Homo sapiens), P16066; HEK293 hNpr1 GloSensor cGMP, ANP-stimulated luminescence; Potency, µM (top dose mostly 46.3 µM), for the others: top-dose activity change, negative = inhibition, hits mostly inhibitors; hit rate 1.6% among 76,000; calls by dose curve; also: nearly all actives have a fitted effect of over 60% in size
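HEK293 cells stably expressing human Npr1 and cGMP GloSensor pGS-40F, loaded 2 h with 2% GloSensor reagent, given compound 30 min at room temperature. Luminescence read before and 20 min after 0.1 nM hNppA.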
Active calls of the source: *; i = inactive; ? = inconclusive; nt = no result shown; ! = not active in a repeat; [ ] = another dose, or the depositor's remark. An excerpt weighted towards active compounds, which were near 11% of everything screened. Unless noted, calls follow the shape of the dose curve; as a rule, active = well fitted curve in the direction sought with a large enough effect; inconclusive = small, poorly fitted or top-dose-only effect, or another doubt; inactive = no such curve, though single readings can be large; an effect the other way counts as inactive or inconclusive. % is scaled to controls: 0 for no effect and ±100 for the full control effect; potency is read from the fitted curve at half-maximal effect.

SMILES	HEK293 tox	Luciferase inh	NIH3T3 tox	hNpr1 antagonist
COCC(=O)N1CCCN(c2ccc3nnc(C4CC4)n3n2)CC1	-19.2%[172 µM]	nt	-19.5%[138 µM]	nt
O=C1NC(=NC2CCCCC2)C2(CCN(Cc3ccc(F)cc3)CC2)N1c1cccnc1	4.4%	nt	-4.0%	nt
Cc1noc(C)c1S(=O)(=O)N1CCCC(CCc2ccc(F)c(F)c2)C1 (stereo not drawn)	44.7µM*	i	?	-15.5%
OCc1cccc(-c2cc(-c3ccncc3)c3cncn3c2)c1	25.1µM*	i	12.6µM*	-12.7%[70.6 µM]
Cc1ccc(Nc2ccnc(N3CCC(C(=O)NC4CC4)CC3)n2)cc1	?	nt	35.5µM*	nt
COc1ccc(-c2ccc3ncc(Nc4ccc(C(N)=O)cc4)n3n2)cc1OC	?	i	17.8µM*	2.5%[70.6 µM]
O=C(NCc1ccccc1)N[C@H]1CO[C@H]2[C@@H]1OC[C@@H]2n1nnnc1Oc1ccc(-n2ccnc2)cc1	-0.2%	i	-1.6%	-0.4%
COc1ccccc1CC(=O)N1CCC(Cc2nc(-c3ccccc3)no2)CC1	?	i	?	?
CCCCCNC(=O)CC(c1cccc(OC)c1OC)c1c[nH]c2c(CC)cccc12 (stereo not drawn)	44.7µM*	i	?	0.5%
O=C(NCCn1cccn1)c1ccc(S(=O)(=O)N2CCC(O)C2)cc1 (stereo not drawn)	i	i	i	2.4%
O=C(CC1CCCN(c2cn[nH]c(=O)c2)C1)NCCCc1ccccc1 (stereo not drawn)	1.7%	i	1.5%	3.2%
Cc1ccc(C(=O)NC2CCN(c3cc(-c4ccccc4)[nH]n3)C2)cc1C (stereo not drawn)	?	i	?	-14.3%
c1ccc(-c2ccc3ncc(Nc4ccc5c(c4)OCCO5)n3n2)cc1	89.1µM*	?	?	-11.2%[70.6 µM]
Cc1cccc(OCC(=O)c2ccc3c(c2)N(C(C)C(=O)N2CCCC2)C(=O)CO3)c1C (stereo not drawn)	44.7µM*	?	-29.8%	0.0%
COc1ccc(CN2CC[C@H](c3nc4ccc(C)cc4[nH]3)C2)cc1	79.4µM*	i	79.4µM*	-0.4%[70.6 µM]
O=C1CC2(CCN(Cc3ccc(C(F)(F)F)cc3)CC2)Oc2ccccc2N1c1ccccc1	20µM*	i	25.1µM*	-29.1%
COC(=O)[C@H](NC(=O)[C@@H]1C[C@@H](NC(=O)Nc2cccc(F)c2)CCN1C(=O)CCC(=O)O)C(C)C	-1.8%	i	1.0%	3.5%
COCc1ccc2c(c1)c(OC(C)(C)C(=O)NCCCN1CCCC1=O)nn2CCC(C)C	-1.3%	i	31.6µM*	-2.4%
Cn1ncc2c(C(=O)NCc3cccnc3)cc(-c3ccc(Cl)nc3)nc21	?	nt	22.4µM*	nt
COc1ccc(Cl)cc1S(=O)(=O)N1CCC(c2c[nH]c3c(C)cccc23)CC1	?	i	?	-14.3%
CCc1[nH]c2ccc(CNC(=O)Cc3cnc4c(C)cccn34)cc2c1C	?	?	?	7.08µM*
Cc1ccc(CN2Cc3[nH]cnc3C[C@H]2C(=O)N2CCC(Cc3ccccc3)CC2)cc1	?	i	70.8µM*	-14.2%[70.6 µM]
CCS(=O)(=O)N(C1CC1)C1CCOC2(CCN(C(=O)c3cccc(OC)c3)CC2)C1 (stereo not drawn)	?	i	-19.6%	-3.6%
CC(C)c1noc(-c2cn(C3CCN(C(=O)c4cccc5[nH]ccc45)CC3)nn2)n1	44.7µM*	i	-23.1%	0.0%
COc1ccc(-c2cccc(C(=O)Nc3ccccc3F)c2)nn1	-18.3%[172 µM]	nt	-25.5%[138 µM]	nt
SMILES	HEK293 tox	Luciferase inh	NIH3T3 tox	hNpr1 antagonist
CC(C)NC(=O)C[C@@H]1c2nc(NC(=O)c3ccc(C(C)(C)C)cc3)sc2C[C@@H]2[C@](C)(CO)[C@H](O)CC[C@]21C	39.8µM*	?	50.1µM*	4.7%
NC1CCN(C(=O)C2CCCN(c3nc(-c4ccccc4)nc4c3CCC4)C2)CC1 (stereo not drawn)	?	i	28.2µM*	7.9%
CC(=O)N1CCN(C(=O)c2cc(-c3cccc(C(F)(F)F)c3)nc3c2cnn3C)CC1	-19.3%	nt	?	nt
CC(C)NC(=O)C[C@@H]1C[C@H]2O[C@H](CNCc3ccccc3Cl)[C@@H](O)[C@H]2O1	-15.9%[172 µM]	i	i	2.0%[70.6 µM]
COc1ccc(NC(=O)Cn2c(C)cc3nc4n(c(=O)c32)CCCCC4)cc1	?	i	-13.8%	0.3%
Cn1ncc2c(C(=O)NCc3ccc(F)cc3)cc(C(C)(C)C)nc21	100µM*!	nt	?	nt
Fc1ccccc1CC1CCN(CC2[C@H]3CNC[C@@H]23)CC1 (stereo partly drawn)	?	i	35.5µM*	4.1%
COCC(=O)N1CCN(c2nccc(Nc3ccccc3Cl)n2)CC1	-26.9%	nt	?	nt
CC1=C[C@@H](CN2CCN(c3ncccn3)CC2)[C@H](C(C)C)C[C@H]1Cc1nnc(Cc2c[nH]c3ccccc23)o1	44.7µM*	i	?	-0.1%
CCNC(=O)N[C@H]1CO[C@H]2[C@@H]1OC[C@H]2OC(=O)Nc1cccc(C(F)(F)F)c1	?	i	-27.3%[174 µM]	-16.6%[70.6 µM]
O=[S+]([O-])(NC1CCCN(c2ccc3nnc(-c4ccccc4)n3n2)C1)c1ccccc1 (stereo not drawn)	22.4µM*	nt	?	nt
COc1ccc(CN2C[C@H](O)C[C@H]2c2nc(-c3ccc(C)c(F)c3)no2)cc1	?	35.5µM*	?	7.3%[70.6 µM]
O=C(NC1CCCC1)N1CCC2(CC1)CC(N(C(=O)c1ccccc1)C1CC1)CCO2 (stereo not drawn)	-25.5%	i	-23.6%	4.2%
O=C(NCCc1ccccc1)c1cnc2n[nH]c(-c3ccccc3)c2n1	-26.1%[172 µM]	i	?	-17.0%[70.6 µM]
COc1ccc(CC(=O)Nc2ccc3n(c2=O)C[C@H]2C[C@@H]3CN(C(=O)c3ccc(-c4ccccc4)cc3)C2)cc1	-23.9%	i	-20.9%	-0.9%
O=C(c1ccc(C(F)(F)F)cc1)N1CCC2(C1)C(=O)N(Cc1ccccc1)c1ccccc12 (stereo not drawn)	22.4µM*	i	25.1µM*	?
CNC(=O)[C@@H]1CN(S(=O)(=O)c2ccc(Cl)s2)C[C@H]1c1n[nH]c(C)n1	-6.3%	i	?	-13.8%

Source: PubChem BioAssay
